Screening results deposited in PubChem BioAssay by National Center for Advancing Translational Sciences (NCATS).
Pf growth 96h = P. falciparum growth inhibition at 96 hour, primary screen for plastid delayed-death inhibitors; P. falciparum luciferase reporter growth, 96 h; Potency, µM (highest dose often 28.7 µM), actives largely listed as inhibitors; actives 6.9% (n = 320,000); AID 504834
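P. falciparum expressing integrated firefly luciferase grown in erythrocytes (2% hematocrit, 0.05% parasitemia final) with compounds for 96 hours at 37 C, 5% CO2. Growth inhibition read as loss of luminescence after adding luciferase detection reagent.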
Pf growth 48h = inhibits P. falciparum growth in the first generation, 48 h; P. falciparum luciferase growth in erythrocytes, 48 h; Potency, µM (doses to about 28.7 µM), hits mostly inhibitors; actives 5.9% (n = 310,000); AID 504832
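Cell-based growth assay: transgenic P. falciparum expressing firefly luciferase, cultured in red cells within RPMI 1640 containing 0.5% w/v Albumax, 24 mM bicarbonate and gentamycin. A drop in luciferase activity indicates inhibition.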
Shiga inhibitor = inhibitors of Shiga toxin in Vero cells | inhibition, % at 38.7 µM | actives 9.2% (n = 290,000) | Vero cells, Shiga toxin protein synthesis inhibition reporter; in the data active = inhibition mostly above about 28%, no sharp cut-off; inactive = mostly below about 43%
AMA1-RON2 inh = inhibitors of Plasmodium falciparum AMA1-RON2 interaction. AlphaScreen AMA1-biotinylated RON2 peptide binding. Potency, µM (titrated, usually from 58.2 µM), hits mostly inhibitors. actives 0.2% (n = 360,000). AID 720542; note: nearly all actives have a fitted effect of over 45% in size
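AMA1 (3D7) with his tag at 25 nM final met compounds first, then biotinylated RON2 peptide at 25 nM; detection used donor plus acceptor beads, 10 µg/mL apiece, read by AlphaScreen after 30 min at room temperature.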
CHX counter = counter-screen for Shiga toxin inhibitors: cycloheximide protein synthesis inhibition | max response, % | actives 12% (n = 300,000) | cell reporter, cycloheximide protein synthesis inhibition counterscreen; in the data active = max response mostly above about 13%, no sharp cut-off; inactive = mostly below about 14%; note: read at 38.3 µM for the half of the compounds with a filed dose
HCV inh = inhibitors of hepatitis C virus infection; actives 3.4% (n = 340,000); Potency, µM (doses to about 41.8 µM), actives largely listed as inhibitors; Huh7.5.1 HCVcc-Cre infection, luciferase reporter, 44 h; AID 651820
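1,000 cells/well; 4 h culture; + compound; + HCVcc-Cre (~0.5 moi); 44 h; luciferase substrate, RT 15 min; read 15 sec.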
Large screens that a line does not name were inactive. Hits are enriched below; roughly 21% of the tested compounds scored in any of these assays. Unless noted, calls come from the whole dose curve; as a rule, active = well fitted curve in the direction sought with a large enough effect; inconclusive = small, poorly fitted or top-dose-only effect, or another doubt; inactive = no such curve, though single readings can be large; an effect the other way counts as inactive or inconclusive.

Cc1ccc(C(=O)c2cnc3cc4c(cc3c2S(=O)(=O)c2ccccc2)OCCO4)cc1	Pf growth 96h inconclusive, Pf growth 48h 3.3µM, Shiga inhibitor 100, CHX counter 68
COc1ccc(C(=O)N/N=C/c2sc3ccccc3c2O)cc1	Pf growth 96h inconclusive, Pf growth 48h inconclusive, Shiga inhibitor 115.9, CHX counter 39.8, HCV inh inconclusive
CCOc1ccc(C(C)=O)cc1NC(=O)/C=C\C(=O)O	Pf growth 96h 10µM
CN(CC(=O)Nc1ccc(Cl)c(Cl)c1)Cc1nnc(-c2ccc(F)cc2)o1	none
Nc1ccc2c(c1)-c1ccc(F)cc1C2=O	HCV inh inconclusive (no result: Pf growth 96h, Pf growth 48h, Shiga inhibitor, CHX counter)
CC(C)c1ccc(O)c(N)c1	Pf growth 96h 2.94µM, Pf growth 48h inconclusive, Shiga inhibitor 67.0, CHX counter 29.6
COc1ccc(NC(=O)OCC(C)C)cc1OC	Shiga inhibitor 50, CHX counter 21 (no result: Pf growth 96h)
O=C(CCC(=O)c1ccc(F)cc1)NC1CCCN(Cc2ccccc2F)C1 (centres undefined)	Pf growth 96h 13.1µM (no result: Shiga inhibitor)
O=C(CC1C=Cc2ccccc2N1C(=O)c1ccccc1)c1ccccc1 (centres undefined)	Pf growth 96h 0.59µM, Pf growth 48h inconclusive, HCV inh 10µM
Cc1cc(C(=O)N/N=C/c2cccc(Cl)c2Cl)no1	Shiga inhibitor 76, CHX counter 38 (no result: Pf growth 96h)
NC(=O)CSc1oc(-c2ccco2)nc1S(=O)(=O)c1ccc(F)cc1	Pf growth 96h inconclusive
COc1ccc(-c2cc3ccccc3n2CC(O)CN2CCC(C)CC2)cc1 (centres undefined)	Pf growth 48h inconclusive
CCCOC(=O)c1ccc(NC(=O)c2ccccc2OC)cc1	Shiga inhibitor 86.1, CHX counter 26.2
COc1ccc(NC(=O)CCn2nc(C)cc2C)cc1	none
CCCCC(=O)N(C)c1c(C)nc2ccc(C(=O)Nc3cccc(NS(C)(=O)=O)c3)cn12	none (no result: Pf growth 96h, Pf growth 48h, Shiga inhibitor, CHX counter, HCV inh)
Cc1ccc(NC(=S)N(Cc2ccc(Cl)cc2)Cc2ccc(C(=O)O)cc2)cc1Cl	none
CCCn1nnc(NC(=O)c2cc3ccccc3o2)n1	Shiga inhibitor 74.4, CHX counter 42.8
O=C(/C=C/Nc1cccc(C(F)(F)F)c1)c1ccc(Oc2ncccn2)cc1	Shiga inhibitor 86.6, CHX counter 47.3, HCV inh inconclusive
CC1=CC(C)(C)N2C(=O)C(=Nc3ccc(O)cc3)c3cccc1c32	Pf growth 96h inconclusive, Pf growth 48h inconclusive, Shiga inhibitor 46, HCV inh inconclusive
CC(=O)c1c(C)oc2ccc(N(C(=O)C3CCCCC3)S(=O)(=O)c3cc([N+](=O)[O-])ccc3C)cc12	Pf growth 96h 3.7µM, HCV inh inconclusive
CCCc1ccc(-c2ccc(F)c(N)c2)nc1	none
Fc1ccc(-c2nc(-c3cccs3)[nH]c2-c2ccc(F)cc2)cc1	Pf growth 96h inconclusive, Pf growth 48h inconclusive, HCV inh inconclusive
COc1ccc(C(=O)N/N=C/c2cccnc2)cc1	Shiga inhibitor 54.5, CHX counter 29.3 (no result: Pf growth 48h)
O=C(COc1ccc2cc(Br)ccc2c1)N1CCCC1	Pf growth 96h inconclusive
CCC(=O)N(c1nnc(SCC(=O)NN2C(=O)NC3(CCCCC3)C2=O)s1)C1CC1	Pf growth 96h inconclusive (no result: Shiga inhibitor, CHX counter)
O=C(N/N=C/c1sc2ccccc2c1O)c1ccccc1	Pf growth 96h inconclusive, Pf growth 48h 4.65µM, Shiga inhibitor 60.6, CHX counter 50.1, HCV inh 4.47µM
O=S(=O)(NC1c2cccc3cccc(c23)C1Sc1ncccn1)c1ccccc1 (centres undefined)	Pf growth 96h inconclusive, Pf growth 48h inconclusive, HCV inh inconclusive
COc1ccc([C@]23Cc4cc(OC)c(OC)cc4C(O2)C2=C(CC(C)(C)CC2=O)O3)cc1	Pf growth 96h inconclusive, Pf growth 48h inconclusive (no result: AMA1-RON2 inh, HCV inh)
CCNC(=S)N1CCC(C(O)(c2ccccc2)c2ccccc2)CC1	Pf growth 96h inconclusive
CCOc1nc(C)ccc1-c1noc(-c2ccncc2)n1	Pf growth 48h inconclusive
COc1cccc(/C=C/c2nc(S(=O)(=O)c3ccccc3)c(N(C)C)o2)c1	Pf growth 96h inconclusive, Pf growth 48h 10µM
COc1cccc(/C=N/NC(=O)c2ccc(CN3c4cccc5cccc(c45)S3(=O)=O)cc2)c1	Pf growth 96h 10.4µM
O=C(NCCC1=CCCCC1)c1ccc(Cl)c(S(=O)(=O)N2CCOCC2)c1	Pf growth 48h 5.86µM, Shiga inhibitor active, HCV inh inconclusive
Cc1csc(NC(=O)CCc2c(C)nc3cc(-c4ccc(Cl)cc4)nn3c2C)n1	Pf growth 96h 15µM, Pf growth 48h inconclusive
COc1cccc(C(=O)Nc2nnc(-c3ccc(Cl)cc3)o2)c1	Pf growth 96h inconclusive, Pf growth 48h inconclusive
CC(C)[C@H](NC(=O)c1c(F)cccc1F)C(=O)Nc1cccc(Br)c1	none
O=C1NC(=O)C(=Cc2ccc3c(c2)OCO3)C(=O)N1	Pf growth 96h 9.3µM (no result: AMA1-RON2 inh, HCV inh)
C/C=C/C=N/Nc1nc(-c2ccc([N+](=O)[O-])cc2)cs1	Shiga inhibitor 90, HCV inh inconclusive
CCOc1cc(-c2cc(-c3ccccc3)nc(N)c2C#N)ccc1O	Pf growth 96h inconclusive (no result: Pf growth 48h)
CCC(=O)N1CCN(c2ccc(NC(=O)c3c(F)c(F)c(OC)c(F)c3F)cc2)CC1	Pf growth 96h inconclusive (no result: Pf growth 48h)
COc1ccccc1Nc1nc(N)nc(CN2CCC(Cc3ccccc3)CC2)n1	Pf growth 48h inconclusive
Cc1cc(C(=O)CSc2nncn2C)c(C)n1-c1ccccc1	Shiga inhibitor 59, CHX counter 34
COC(=O)c1ccc(C(NC(=O)c2cccnc2)NC(=O)c2cccnc2)cc1	Shiga inhibitor 66, CHX counter 30
O=C1/C(=C/c2ccc(N3CCOCC3)o2)SC(=Nc2ccccc2)N1CCc1c[nH]c2ccccc12	Pf growth 96h 1.65µM, Pf growth 48h 9.28µM, HCV inh 3.16µM
CC(C)[C@H](NC(=O)OC(C)(C)C)c1cc(C(=O)N[C@@H](C)c2ccccc2)c(N)s1	none (no result: Pf growth 96h, Pf growth 48h, Shiga inhibitor, CHX counter, HCV inh)
c1ccc(C2Nc3ccccc3C3OCCCC23)cc1 (centres undefined)	Pf growth 96h inconclusive, AMA1-RON2 inh inconclusive
COc1ccc(-n2c(=O)[nH]c3cc(C(=O)NCCc4ccccc4)ccc3c2=O)cc1OC	Pf growth 48h inconclusive
CCN(CC)c1nc(N2CCN(C)CC2)nc2ccccc12	Pf growth 48h inconclusive, HCV inh inconclusive (no result: Shiga inhibitor)
CN(C)/C=C/C(=O)c1cnc(-c2ccccc2)s1	Shiga inhibitor 104, CHX counter 52
NC(=O)c1ccc(NC(=O)CCN=C2NS(=O)(=O)c3ccccc32)cc1	Pf growth 96h inconclusive (no result: Shiga inhibitor, CHX counter)
CCc1nn(CCCC(=O)N2CCN(c3cccc(C)c3C)CC2)c(=O)c2cc3occc3n12	Pf growth 96h inconclusive, HCV inh 14µM
